The values that follow come from PubChem BioAssay (NCI).

About 83,000 compounds went through this panel and 20% of them were active in at least one assay; those are over-represented in the sample as a whole.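 Cell lines were cultured in 96-well plates, exposed to a single compound concentration, and assessed for percent growth 48 hours later.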 Unmarked numbers belong to inactive results. Activity calls are given as the source filed them. How the source made its calls: active means growth percent below 10; inactive means the rest.

Assay in all cases: NCI-60 one-dose screen, 48 h (100 = growth as untreated, 0 = no growth, -100 = all killed)
Settings in all cases: 10 µM

Experiment [1] relates to DU-145 prostate.
The test system of experiment [2] is K-562 leukemia.
For experiment [3], the system named is MALME-3M melanoma.
The subject of experiment [4] is RXF 393 renal.
Experiment [5] has as its system SF-268 CNS.
Experiment [6] deals with SF-295 CNS.
The subject of experiment [7] is SF-539 CNS.
The subject of experiment [8] is UACC-257 melanoma.
Experiment [9] deals with M14 melanoma.
Experiment [10] has as its system MDA-MB-231 breast.

Turning to `Cc1nn(-c2ccccc2)c2ncn(CC(=O)N/N=C/c3c[nH]c4ccccc34)c(=O)c12`, the growth in experiment [1] was 99.6%; in experiment [2], 84.2%; in experiment [3], 69%; in experiment [4], 89.5%; in [5], 73.5%; in experiment [6], 88.7%. In addition, the growth in experiment [7] was 84.6%; in experiment [8] it was 94.3%; in [9], 92.3%.

For `COC(=O)C[C@](O)(CCCC(C)(C)O)C(=O)O[C@H]1C(OC)=C[C@@]23CCC(=O)N2CCc2cc4c(cc2[C@@H]13)OCO4`, the growth is 103% in experiment [1]; 96.7% in experiment [2]; 81.5% in experiment [3]; 117% in experiment [10]; 101% in [5]; 103% in experiment [6]. Further, the growth in [7] was 93.3%; in [8] it was 109%; in experiment [9] it was 102%.

Turning to `O=c1[nH]n(C(=S)N/N=C/c2ccc(F)cc2)c(=O)c2ccccc12`, the growth in experiment [1] is 68.9%; in experiment [2], 11.2%; in [3] it was 80.4%; in [4], 57.3%; in experiment [5], 104%; in [6] it was 74.4%. Besides, the growth in experiment [7] was -50.9% (active); in experiment [8] it was 95%; in experiment [9], 78.1%.

For the molecule `O=C1Nc2cc(Cl)ccc2/C1=C/c1cccc(OCc2ccc(Br)cc2F)c1`, the growth in [1] is 4.44% (active); in experiment [2], 1.92% (active); in experiment [3], 33.8%; in [4], -15.1% (active); in [5], 9.99% (active); in [6], 5.06% (active). The growth in experiment [7] is -6.14% (active); in [8], 45.9%; in [9], -32.6% (active).

As to `O=C(c1ccc(-n2c(=O)[nH]c3ccccc3c2=O)cc1)N1CCOCC1`, the growth was 105% in [1]; 97.5% in [3]; 95.5% in experiment [10]; 127% in experiment [4]; 88.1% in [5]; 102% in experiment [6]. The growth is 93.8% in experiment [7], 127% in experiment [8] and 99.3% in [9].

`COc1ccc2nc(Cl)c(-c3cc(-c4ccccc4)nc(=S)[nH]3)cc2c1`: the growth in experiment [1] was 72.6%; in experiment [2] it was 24.8%; in [3], 45.3%; in experiment [4], 46.2%; in experiment [5] it was 67.9%; in experiment [6], 50.9%. In addition, the growth in experiment [7] was 63.5%; in experiment [8], 38.2%; in experiment [9] it was 16.5%.

With `O=C(CSc1ccc(-c2ccc(Cl)cc2)nn1)Nc1ccc(Cl)c(C(F)(F)F)c1`, the growth in experiment [1] was 80%; in experiment [2], 9.36% (active); in experiment [3] it was 54.1%; in experiment [4] it was 71.1%; in experiment [5] it was 73.7%; in experiment [6], 56.3%. In addition, the growth in [7] was 60.7%; in experiment [8] it was 67.7%; in experiment [9], 50.6%.

Regarding `Cc1ccc(-c2cc(-c3cc4ccccc4nc3Cl)[nH]c(=O)n2)cc1`, the growth in experiment [1] is 14.2%; in [2], 1.33% (active); in experiment [3] it was 38.5%; in experiment [4] it was -33.9% (active); in experiment [5], 6.42% (active); in experiment [6] it was 16.2%. The growth was -42.6% (active) in experiment [7], 47% in experiment [8] and 10.2% in experiment [9].

Consider `O=C(c1ccc([N+](=O)[O-])c([N+](=O)[O-])c1O)n1[nH]c(=O)c2ccccc2c1=O`, for which the growth in [1] is 25.4%; in [2] it was 12.8%; in experiment [3], 71.7%; in experiment [4], 66.7%; in [5] it was 76.9%; in experiment [6], 90.9%. For the same molecule, the growth is 66.6% in [7], 79.9% in [8] and 78.6% in experiment [9].

As for `O=C1Nc2ccc(F)cc2/C1=C/c1cccc(OCc2ccccc2)c1`, the growth in experiment [1] was 30.4%; in experiment [2], 6.34% (active); in experiment [3], 32.3%; in [4], -15.9% (active); in experiment [5], 29.9%; in [6], 35.4%. The growth in experiment [7] is 19.8%; in experiment [8], 26.6%; in [9] it was 17.3%.

With `S=c1nc(-c2ccccc2)cc(-c2cc3ccccc3nc2Cl)[nH]1`, the growth in [1] was 90.5%; in experiment [2] it was 14.2%; in [3], 66.4%; in experiment [4], 91.2%; in experiment [5], 70.5%; in experiment [6] it was 55.8%. Besides, the growth in experiment [7] is 72.3%; in experiment [8], 81.6%; in experiment [9], 36.7%.

Consider `Nc1nc(-c2ccccc2)cc(-c2cc3ccccc3nc2Cl)n1`, for which the growth was 81.5% in [1]; 20% in experiment [2]; 88.4% in [3]; 85.2% in [4]; 88.3% in experiment [5]; 78.6% in experiment [6]. Besides, the growth is 78.5% in [7], 97.8% in experiment [8] and 84.2% in experiment [9].

Consider `O=C1Nc2ccc(Cl)cc2/C1=C/c1ccc(OCc2ccc(Br)cc2F)cc1`, for which the growth in experiment [1] is 41.1%; in [2], 40.7%; in experiment [3], 19.2%; in experiment [4], 1.46% (active); in [5], 20.3%; in experiment [6], 22%. For the same molecule, the growth in [7] was 33.3%; in experiment [8] it was 65.2%; in experiment [9] it was 46.8%.

In the case of `O=C1Nc2cc(Cl)ccc2/C1=C/c1ccc(OCc2ccc(Br)cc2F)cc1`, the growth was -17.5% (active) in experiment [1]; 9.64% (active) in experiment [2]; -69.5% (active) in experiment [3]; -77.4% (active) in experiment [4]; -25.9% (active) in experiment [5]; -94.9% (active) in experiment [6]. Moreover, the growth in experiment [7] was -92% (active); in experiment [8], -22.6% (active); in experiment [9], -45.1% (active).
